Where “and” joins values, the source holds several entries; their conditions need not be identical. Identical values can stand only once. Out of some 5,500 compounds screened, about 2,000 (36%) were called active. About 18% were inconclusive and are not listed. Rule as the data show it: active = normalized growth mostly below about 0.91 (no sharp cut-off); inconclusive = no clear call, values can overlap the other calls; inactive = mostly above about 0.92. Some of the results follow.
Test: chemical genetic growth profiling, strain panel (AID 1159580);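 also: tested at 20 µM; growth read once vehicle control cultures reached saturation at 30 °C; 1 = growth at the plate median or of vehicle wells; lower values mean less growth of the strain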
Conditions: S. cerevisiae deletion strains, growth OD

Measured: normalized growth

CC(C)=CCOc1c2occc2cc2ccc(=O)oc12
inactive: locus YAL021C, strain ccr4, stronger effect = lower value 0.963 | locus YBR231C, strain swc5, stronger effect = lower value 0.922 | locus YCR088W, strain abp1, stronger effect = lower value 0.928 | locus YDL005C, strain med2, stronger effect = lower value 0.947 | locus YDL040C, strain nat1, stronger effect = lower value 0.934 | locus YDR069C, strain doa4, stronger effect = lower value 0.923 | locus YDR159W, strain sac3, stronger effect = lower value 0.944 | locus YDR195W, strain ref2 1.07 | locus YDR297W, strain sur2, stronger effect = lower value 0.926 | locus YDR335W, strain msn5, stronger effect = lower value 0.942 | locus YEL003W, strain gim4, stronger effect = lower value 0.929 | locus YEL037C, strain rad23, stronger effect = lower value 0.937 | locus YEL061C, strain CIN8 (second series), stronger effect = lower value 0.929 | locus YER015W, strain faa2, stronger effect = lower value 0.935 | locus YER016W, strain bim1, stronger effect = lower value 0.927 | locus YER111C, strain swi4, stronger effect = lower value 0.929 | locus YFR010W, strain ubp6, stronger effect = lower value 0.938 | locus YGL227W, strain vid30, stronger effect = lower value 0.918 | locus YHR013C, strain ard1, stronger effect = lower value 0.87 | locus YHR027C, strain rpn1, stronger effect = lower value 0.954 | locus YHR030C, strain SLT2, stronger effect = lower value 0.978 | locus YHR079C, strain IRE1, stronger effect = lower value 0.975 | locus YIL073C, strain SPO22, stronger effect = lower value 0.792 | locus YJL115W, strain asf1, stronger effect = lower value 0.922 | locus YJL154C, strain vps35, stronger effect = lower value 0.935 | locus YJL187C, strain SWE1, stronger effect = lower value 0.929 | locus YJR066W, strain TOR1, stronger effect = lower value 0.891 | locus YLL026W, stronger effect = lower value 0.931 | locus YLR113W, strain HOG1, stronger effect = lower value 1.02 | locus YLR357W, strain rsc2, stronger effect = lower value 0.871 | locus YMR231W, strain pep5, stronger effect = lower value 0.936 | locus YNL183C, strain NPR1, stronger effect = lower value 0.912 | locus YNL209W, strain ssb2, stronger effect = lower value 0.936 | locus YNL248C, strain rpa49, stronger effect = lower value 0.936 | locus YOL012C, strain htz1 0.448 | locus YOR061W, strain CKA2, stronger effect = lower value 0.917 | locus YOR070C, strain gyp1, stronger effect = lower value 0.93 | locus YOR080W, strain dia2, stronger effect = lower value 0.921 | locus YOR106W, strain vam3, stronger effect = lower value 0.881 | locus YOR231W, strain MKK1, stronger effect = lower value 0.955 | locus YOR265W, strain rbl2, stronger effect = lower value 0.93 | locus YPL106C, strain sse1, stronger effect = lower value 0.941 | locus YPL256C, strain CLN2, stronger effect = lower value 0.969
0.297 (active) and 0.984 (inactive): locus YJL095W, strain BCK1, stronger effect = lower value
active: locus YAL013W, strain DEP1, stronger effect = lower value 0.734 | locus YAL026C, strain drs2, stronger effect = lower value 0.874 | locus YAL030W, strain snc1, stronger effect = lower value 0.928 | locus YBL061C, strain skt5, stronger effect = lower value 0.892 | locus YBR009C, strain hhf1, stronger effect = lower value 0.851 | locus YBR021W, strain FUR4, stronger effect = lower value 0.74 | locus YBR023C, strain chs3, stronger effect = lower value 0.864 | locus YBR171W, strain sec66, stronger effect = lower value 0.865 | locus YBR229C, strain ROT2, stronger effect = lower value 0.896 | locus YBR279W, strain paf1, stronger effect = lower value 0.921 | locus YCL011C, strain gbp2, stronger effect = lower value 0.849 | locus YCL016C, strain dcc1, stronger effect = lower value 0.859 | locus YCL029C, strain bik1, stronger effect = lower value 0.804 | locus YCL061C, strain MRC1, stronger effect = lower value 0.876 | locus YCL069W, strain vba3, stronger effect = lower value 0.912 | locus YDL035C, strain GPR1, stronger effect = lower value 0.857 | locus YDL074C, strain BRE1, stronger effect = lower value 0.606 | locus YDL101C, strain DUN1, stronger effect = lower value 0.559 | locus YDL185W, strain tfp1, stronger effect = lower value 0.875 | locus YDL192W, strain arf1, stronger effect = lower value 0.67 | locus YDR001C, strain nth1, stronger effect = lower value 0.899 | locus YDR101C, strain arx1, stronger effect = lower value 0.808 | locus YDR137W, strain rgp1, stronger effect = lower value 0.729 | locus YDR150W, strain NUM1, stronger effect = lower value 0.899 | locus YDR162C, strain NBP2, stronger effect = lower value 0.507 | locus YDR318W, strain mcm21, stronger effect = lower value 0.649 | locus YDR334W, strain swr1, stronger effect = lower value 0.892 | locus YDR388W, stronger effect = lower value 0.837 | locus YDR392W, strain spt3, stronger effect = lower value 0.353 | locus YDR502C, strain sam2, stronger effect = lower value 0.736 | locus YER110C, stronger effect = lower value 0.728 | locus YER155C, strain BEM2 (second series), stronger effect = lower value 0.509 | locus YER155C, strain BEM2, stronger effect = lower value 0.575 | locus YER167W, strain BCK2, stronger effect = lower value 0.722 | locus YGL078C, strain dbp3, stronger effect = lower value 0.92 | locus YGL086W, strain mad1, stronger effect = lower value 0.678 | locus YGL167C, strain pmr1, stronger effect = lower value 0.887 | locus YGL173C, strain kem1, stronger effect = lower value 0.885 | locus YGL240W, strain doc1, stronger effect = lower value 0.741 | locus YGL248W, strain PDE1, stronger effect = lower value 0.672 | locus YGL253W, strain hxk2, stronger effect = lower value 0.807 | locus YGR135W, strain pre9, stronger effect = lower value 0.666 | locus YGR252W, strain gcn5, stronger effect = lower value 0.519 | locus YHR079C, strain IRE1 (second series), stronger effect = lower value 0.856 | locus YHR094C, strain hxt1, stronger effect = lower value 0.821 | locus YHR129C, strain ARP1, stronger effect = lower value 0.652 | locus YHR142W, strain chs7, stronger effect = lower value 0.679 | locus YHR200W, strain rpn10, stronger effect = lower value 0.822 | locus YIL066C, strain RNR3, stronger effect = lower value 0.697 | locus YIL125W, strain kgd1, stronger effect = lower value 0.895 | locus YIR030C, strain dcg1, stronger effect = lower value 0.842 | locus YJL092W, strain hpr5, stronger effect = lower value 0.9 | locus YJL095W, strain BCK1 (second series), stronger effect = lower value 0.898 | locus YJL129C, strain trk1, stronger effect = lower value 0.774 | locus YJL134W, strain LCB3, stronger effect = lower value 0.895 | locus YJL164C, strain tpk1, stronger effect = lower value 0.859 | locus YJL166W, strain qcr8, stronger effect = lower value 0.895 | locus YJL168C, strain set2, stronger effect = lower value 0.875 | locus YJL187C, strain SWE1 (second series), stronger effect = lower value 0.739 | locus YJR043C, strain POL32, stronger effect = lower value 0.742 | locus YKL009W, strain mrt4, stronger effect = lower value 0.844 | locus YKL068W, stronger effect = lower value 0.898 | locus YKL085W, strain MDH1 (second series), stronger effect = lower value 0.898 | locus YKL085W, strain MDH1, stronger effect = lower value 0.898 | locus YKL160W, strain elf1, stronger effect = lower value 0.898 | locus YKL190W, strain CNB1, stronger effect = lower value 0.854 | locus YKR001C, strain vps1, stronger effect = lower value 0.599 | locus YKR026C, strain gcn3, stronger effect = lower value 0.905 | locus YKR091W, strain srl3, stronger effect = lower value 0.929 | locus YLL001W, strain dnm1, stronger effect = lower value 0.862 | locus YLL041C, strain sdh2, stronger effect = lower value 0.919 | locus YLR027C, strain aat2, stronger effect = lower value 0.893 | locus YLR039C, strain RIC1, stronger effect = lower value 0.429 | locus YLR058C, strain SHM2, stronger effect = lower value 0.748 | locus YLR102C, strain apc9, stronger effect = lower value 0.843 | locus YLR221C, strain rsa3, stronger effect = lower value 0.821 | locus YLR258W, strain gsy2, stronger effect = lower value 0.908 | locus YLR262C, strain YPT6 (second series), stronger effect = lower value 0.749 | locus YLR262C, strain YPT6, stronger effect = lower value 0.448 | locus YLR268W, strain sec22, stronger effect = lower value 0.695 | locus YLR320W, strain mms22, stronger effect = lower value 0.652 | locus YLR330W, strain CHS5, stronger effect = lower value 0.507 | locus YLR342W, strain FKS1 (second series), stronger effect = lower value 0.416 | locus YLR342W, strain FKS1, stronger effect = lower value 0.86 | locus YLR370C, strain arc18, stronger effect = lower value 0.906 | locus YLR371W, strain rom2, stronger effect = lower value 0.582 | locus YLR384C, strain iki3, stronger effect = lower value 0.9 | locus YLR418C, strain cdc73, stronger effect = lower value 0.28 | locus YML016C, strain PPZ1, stronger effect = lower value 0.875 | locus YML032C, strain rad52, stronger effect = lower value 0.676 | locus YML120C, strain ndi1, stronger effect = lower value 0.875 | locus YML124C, strain tub3, stronger effect = lower value 0.827 | locus YMR058W, strain fet3, stronger effect = lower value 0.886 | locus YMR078C, strain ctf18, stronger effect = lower value 0.781 | locus YMR125W, strain sto1, stronger effect = lower value 0.826 | locus YMR129W, stronger effect = lower value 0.921 | locus YMR205C, strain PFK2, stronger effect = lower value 0.817 | locus YMR223W, strain ubp8, stronger effect = lower value 0.736 | locus YMR307W, strain GAS1, stronger effect = lower value 0.443 | locus YNL067W, strain RPL9B, stronger effect = lower value 0.764 | locus YNL071W, strain lat1, stronger effect = lower value 0.573 | locus YNL153C, strain GIM3, stronger effect = lower value 0.73 | locus YNL233W, strain BNI4, stronger effect = lower value 0.517 | locus YNL250W, strain rad50, stronger effect = lower value 0.884 | locus YNL271C, strain bni1, stronger effect = lower value 0.849 | locus YNL298W, strain CLA4, stronger effect = lower value 0.823 | locus YNL307C, strain MCK1, stronger effect = lower value 0.222 | locus YNL322C, strain KRE1 (second series), stronger effect = lower value 0.904 | locus YNR049C, strain mso1, stronger effect = lower value 0.914 | locus YNR052C, strain pop2, stronger effect = lower value 0.877 | locus YOL006C, strain TOP1, stronger effect = lower value 0.373 | locus YOL147C, strain pex11, stronger effect = lower value 0.551 | locus YOR001W, strain rrp6, stronger effect = lower value 0.89 | locus YOR069W, strain VPS5, stronger effect = lower value 0.783 | locus YOR083W, strain WHI5, stronger effect = lower value 0.86 | locus YOR136W, strain idh2, stronger effect = lower value 0.851 | locus YOR144C, strain elg1, stronger effect = lower value 0.717 | locus YOR184W, strain ser1, stronger effect = lower value 0.459 | locus YOR270C, strain vph1, stronger effect = lower value 0.592 | locus YOR290C, strain snf2, stronger effect = lower value 0.787 | locus YOR316C, strain cot1, stronger effect = lower value 0.86 | locus YPL051W, strain arl3, stronger effect = lower value 0.908 | locus YPL055C, strain LGE1, stronger effect = lower value 0.657 | locus YPL078C, strain atp4, stronger effect = lower value 0.843 | locus YPL240C, strain hsp82, stronger effect = lower value 0.912 | locus YPR119W, strain clb2, stronger effect = lower value 0.837 | locus YPR141C, strain kar3, stronger effect = lower value 0.869 | locus YPR163C, strain tif3, stronger effect = lower value 0.34 | locus YPR167C, strain met16, stronger effect = lower value 0.782 | strain wtn01, stronger effect = lower value 0.708

Source: PubChem BioAssay AID1159580 (chemical genetic matrix, 2015)
